Data reported in the supplement of paper PMC8975748.

These compounds were tested on Saccharomyces cerevisiae BY4741 SeMeCo community (assay: z-score of subpopulation abundance vs DMSO median, subpopulation auxotrophic for HLUM; higher = larger share of this subpopulation than in DMSO controls). Conditions: 10 µM; 24 h; SM minimal medium; subpopulation (auxotrophy): HLUM.
In short: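 Automated confocal microscopy of paraformaldehyde-fixed cells was used to follow a Saccharomyces cerevisiae BY4741 community carrying four plasmids, each restoring one auxotrophy and encoding a distinct fluorescent protein. The community was pre-grown overnight to OD600 1.0, diluted to 0.3, and added at 70 µl to 384-well plates acoustically predosed with library drugs (10 µM final) for 24 h of growth in minimal SM medium. Single-auxotroph fluorescent strains set thresholds and autofluorescence correction, and each subpopulation's abundance was scored as a z-score against the vehicle-well median.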
With `NCC[C@H](O)C(=O)N[C@@H]1C[C@H](N)[C@@H](O[C@H]2O[C@H](CN)[C@@H](O)[C@H](O)[C@H]2O)[C@H](O)[C@H]1O[C@H]1O[C@H](CO)[C@@H](O)[C@H](N)[C@H]1O` [Amikacin hydrate] the “z-score of subpopulation abundance” value was 0.15. In the case of `CO/N=C(\C(=O)N[C@@H]1C(=O)N2C(C(=O)O)=C(CSc3nc(C)c(CC(=O)O)s3)CS[C@H]12)c1csc(N)n1` [Cefodizime Sodium], the “z-score of subpopulation abundance” value is reported as -0.81. For `COc1ccc2c3c1O[C@H]1C[C@@H](O)C=C[C@@]31CCN(C)C2` [Galanthamine], the “z-score of subpopulation abundance” value was 1.34. `CC[C@H](C)C(=O)O[C@H]1CCC=C2C=C[C@H](C)[C@H](CC[C@@H]3C[C@@H](O)CC(=O)O3)[C@H]21` [Mevastatin] was tested, and the “z-score of subpopulation abundance” value was -0.71. With `CN1CCN(CCCN2c3ccccc3Sc3ccc(C(F)(F)F)cc32)CC1` [Trifluoperazine 2HCl] the “z-score of subpopulation abundance” value was -0.04. `O=C(Cn1ccnc1[N+](=O)[O-])NCc1ccccc1` [Benznidazole] was tested, and the “z-score of subpopulation abundance” value was -0.21. With `CCN(Cc1ccncc1)C(=O)C(CO)c1ccccc1` (configuration not stated) [Tropicamide] the “z-score of subpopulation abundance” value was 0.01.
